Source: PubChem BioAssay (NCATS)
Results filed as inconclusive are left out. Values without a mark were called inactive. The source made the active and inactive calls. Calls follow the shape of the dose curve; as a rule, active = well fitted curve in the direction sought with a large enough effect; inconclusive = small, poorly fitted or top-dose-only effect, or another doubt; inactive = no such curve, though single readings can be large; an effect the other way counts as inactive or inconclusive.

Legend:
[1] = Primary redox qHTS assay for identification of artifact compounds. (AID 1845223)
Procedure, shortened: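 Amplex Red (25 uM) and HRP (250 mU/mL) in HBSS, with compounds for 15 min, then 250 uM DTT for 30 min, room temperature, dark. Fluorescence 525/598 nm read; normalized to DMSO and 10 uM DA3003; Hill fit.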

[2] = Quantitative High-Throughput drug screen in 47 multiple myeloma cell lines against the NCATS MIPE library collection: FR4_PLB cell viability assay (AID 1918924; also: nearly all actives have a fitted effect of over 35% in size; also: potency is read from the fitted curve at half-maximal effect)
Procedure, shortened: (§1)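 Myeloma cell lines, 500 cells per well, exposed to MIPE 4.0 library compounds for 48 h at 37C, 5% CO2. Viability from ATP by CellTiter-Glo luminescence; normalised to DMSO (100%) and media-only (0%) wells.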

[3] = Quantitative High-Throughput drug screen in 47 multiple myeloma cell lines against the NCATS MIPE library collection: Delta47_JCRB cell viability assay (AID 1918925; also: nearly all actives have a fitted effect of over 45% in size; also: potency is read from the fitted curve at half-maximal effect)
Procedure, shortened: (§2)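 CellTiter-Glo ATP luminescence gave viability after 48 h compound treatment at 37C of 500 multiple myeloma cells per well. Normalisation used DMSO-only wells as 100% and media-only wells as 0% viability; primary qHTS of approved and investigational drugs.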

[4] = Quantitative High-Throughput drug screen in 47 multiple myeloma cell lines against the NCATS MIPE library collection: EJM_DSMZ cell viability assay (AID 1918926; also: nearly all actives have a fitted effect of over 30% in size; also: potency is read from the fitted curve at half-maximal effect)
Procedure, shortened: as §2

[5] = Quantitative High-Throughput drug screen in 47 multiple myeloma cell lines against the NCATS MIPE library collection: ARP1_JJKsccF8 cell viability assay (AID 1918928; also: nearly all actives have a fitted effect of over 40% in size; also: potency is read from the fitted curve at half-maximal effect)
Procedure, shortened: (§3)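 Here, 48 h treatment with MIPE 4.0 agents at 37 °C preceded an ATP luminescence read. Plating density was 500 cells per well.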

[6] = Quantitative High-Throughput drug screen in 47 multiple myeloma cell lines against the NCATS MIPE library collection: ARD_JJKsccE7 cell viability assay (AID 1918929; also: potency is read from the fitted curve at half-maximal effect)
Procedure, shortened: as §2

[7] = Quantitative High-Throughput drug screen in 47 multiple myeloma cell lines against the NCATS MIPE library collection: KMM1_JCRB cell viability assay (AID 1918960); also: nearly all actives have a fitted effect of over 30% in size; also: potency is read from the fitted curve at half-maximal effect
Procedure, shortened: as §3

[8] = Quantitative High-Throughput drug screen in 47 multiple myeloma cell lines against the NCATS MIPE library collection: KHM11_PLB cell viability assay (AID 1918962); also: nearly all actives have a fitted effect of over 35% in size; also: potency is read from the fitted curve at half-maximal effect
Procedure, shortened: as §1

[9] = Quantitative High-Throughput drug screen in 47 multiple myeloma cell lines against the NCATS MIPE library collection: JIM3_ECACC cell viability assay (AID 1918963; also: nearly all actives have a fitted effect of over 35% in size; also: potency is read from the fitted curve at half-maximal effect)
Procedure, shortened: as §1

[10] = Quantitative High-Throughput drug screen in 47 multiple myeloma cell lines against the NCATS MIPE library collection: INA6_PLB cell viability assay (AID 1918965; also: nearly all actives have a fitted effect of over 55% in size; also: potency is read from the fitted curve at half-maximal effect)
Procedure, shortened: as §1

[11] = Quantitative High-Throughput drug screen in 47 multiple myeloma cell lines against the NCATS MIPE library collection: JJN3_DSMZ cell viability assay (AID 1918966; also: potency is read from the fitted curve at half-maximal effect; nearly all actives have a fitted effect of over 50% in size)
Procedure, shortened: as §2

[12] = Quantitative High-Throughput drug screen in 47 multiple myeloma cell lines against the NCATS MIPE library collection: H1112_PLB cell viability assay (AID 1918967; also: nearly all actives have a fitted effect of over 30% in size; also: potency is read from the fitted curve at half-maximal effect)
Procedure, shortened: as §2

[13] = Quantitative High-Throughput drug screen in 47 multiple myeloma cell lines against the NCATS MIPE library collection: Karpas25_ECACC cell viability assay (AID 1918968; also: potency is read from the fitted curve at half-maximal effect; nearly all actives have a fitted effect of over 35% in size)
Procedure, shortened: as §2

[14] = Quantitative High-Throughput drug screen in 47 multiple myeloma cell lines against the NCATS MIPE library collection: KMS12BM_JCRB cell viability assay (AID 1918971); also: nearly all actives have a fitted effect of over 35% in size; also: potency is read from the fitted curve at half-maximal effect
Procedure, shortened: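 Inhibition of cell viability is measured here. Each line was plated at 500 cells per well, treated with MIPE 4.0 drugs, kept 48 hours at 37C, then assayed for ATP content by CellTiter-Glo luminescence.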

[15] = Quantitative High-Throughput drug screen in 47 multiple myeloma cell lines against the NCATS MIPE library collection: KMS12PE_JCRB cell viability assay (AID 1918972); also: nearly all actives have a fitted effect of over 30% in size; also: potency is read from the fitted curve at half-maximal effect
Procedure, shortened: as §1

[16] = Quantitative High-Throughput drug screen in 47 multiple myeloma cell lines against the NCATS MIPE library collection: AMO1_DSMZ cell viability assay (AID 1918927; also: nearly all actives have a fitted effect of over 30% in size; also: potency is read from the fitted curve at half-maximal effect)
Procedure, shortened: as §2

[17] = Quantitative High-Throughput drug screen in 47 multiple myeloma cell lines against the NCATS MIPE library collection: Karpas620_DSMZ cell viability assay (AID 1918959); also: nearly all actives have a fitted effect of over 30% in size; also: potency is read from the fitted curve at half-maximal effect
Procedure, shortened: as §1

[18] = Quantitative High-Throughput drug screen in 47 multiple myeloma cell lines against the NCATS MIPE library collection: KMS27_JCRB cell viability assay (AID 1918970); also: nearly all actives have a fitted effect of over 30% in size; also: potency is read from the fitted curve at half-maximal effect
Procedure, shortened: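 Viability inhibition screen, 48 h compound exposure, luminescent ATP read-out.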

[19] = Quantitative High-Throughput drug screen in 47 multiple myeloma cell lines against the NCATS MIPE library collection: Karpas417_ECACC cell viability assay (AID 1918961); conditions: Karpas417 myeloma viability, CellTiter-Glo ATP luminescence, 48 h; viability (% of DMSO): at 45.8 µM (top of the series); also: potency is read from the fitted curve at half-maximal effect
Procedure, shortened: as §1

[20] = Quantitative High-Throughput drug screen in 47 multiple myeloma cell lines against the NCATS MIPE library collection: JIM1_ECACC cell viability assay (AID 1918964; also: potency is read from the fitted curve at half-maximal effect)
Procedure, shortened: as §2

| SMILES | Potency [1] | Potency [2] | Potency [3] | Potency [4] | Potency [5] | Potency [6] | Potency [7] | Potency [8] | Potency [9] | Potency [10] | Potency [11] | Potency [12] | Potency [13] | Potency [14] | Potency [15] | Potency [16] | Potency [17] | Potency [18] | Potency [19] | Potency [20] |
| --- | --- | --- | --- | --- | --- | --- | --- | --- | --- | --- | --- | --- | --- | --- | --- | --- | --- | --- | --- | --- |
| C=CCn1c(=O)c2cnc(Nc3ccc(N4CCN(C)CC4)cc3)nc2n1-c1cccc(C(C)(C)O)n1 | inactive | 0.132 µM (active) | 0.418 µM (active) | 1.48 µM (active) | 1.18 µM (active) | 0.264 µM (active) | 0.332 µM (active) | 0.833 µM (active) | 0.59 µM (active) | 0.526 µM (active) | 0.743 µM (active) | 0.469 µM (active) | 0.332 µM (active) | 0.526 µM (active) | 0.118 µM (active) |  |  |  |  |  |
| COc1cccc(Nc2c(C(N)=O)cnc3c(C)cc(S(=O)(=O)c4cccc(C(=O)N(C)C)c4)cc23)c1 | inactive | inactive | inactive | inactive |  | 12.9 µM (active) | 10.2 µM (active) |  | inactive |  |  |  |  | inactive | 12.9 µM (active) |  |  |  |  |  |
| Cc1c(NC(=O)OC[C@@H]2COCCN2)cn2ncnc(Nc3ccc4c(cnn4Cc4cccc(F)c4)c3)c12 | inactive | 1.32 µM (active) | 0.833 µM (active) |  |  | 11.8 µM (active) | 14.8 µM (active) |  | 1.32 µM (active) | 3.32 µM (active) |  |  | 7.43 µM (active) |  | 18.7 µM (active) | 3.32 µM (active) | 18.7 µM (active) | 20.9 µM (active) |  |  |
| Cc1c(Cn2c(C)nc3c(C(=O)O)cc(N4CCOCC4)cc32)cccc1C(F)(F)F | inactive | 5.9 µM (active) | 5.9 µM (active) |  |  | inactive | 20.9 µM (active) |  | 9.35 µM (active) | 16.6 µM (active) |  |  |  |  | inactive | 14.8 µM (active) | inactive |  |  |  |
| O=C(O)Cn1nnc(-c2cc(N3CCC(Oc4cc(F)ccc4Br)CC3)no2)n1 | inactive | inactive | inactive | inactive |  |  | inactive |  | 16.6 µM (active) | inactive |  | inactive |  | inactive | inactive |  | inactive |  |  |  |
| Nc1nc(NCCNc2ncc(-n3ccnc3)c(-c3ccc(Cl)cc3Cl)n2)ccc1[N+](=O)[O-] | inactive | 13.2 µM (active) | 1.48 µM (active) | 16.6 µM (active) | 11.8 µM (active) | 6.62 µM (active) |  | 5.26 µM (active) | 5.26 µM (active) | 1.18 µM (active) |  |  | 1.48 µM (active) |  |  |  |  |  | inactive |  |
| CCCCCN(CCC12CC3CC(CC(C3)C1)C2)C(=O)NCCCc1ccncc1 | inactive | 18.7 µM (active) |  | 23.5 µM (active) |  | 11.8 µM (active) | inactive |  | 20.9 µM (active) | 16.6 µM (active) |  | 18.7 µM (active) |  | 26.4 µM (active) | 4.69 µM (active) | 14.8 µM (active) | 2.96 µM (active) | 4.18 µM (active) |  |  |
| Cc1ccc(C(=O)Nc2cccc(C(F)(F)F)c2)cc1-c1ccc2nc(NCCN3CCOCC3)ncc2c1 | inactive | 10.5 µM (active) | 13.2 µM (active) | 16.6 µM (active) |  | 2.64 µM (active) |  | 0.743 µM (active) | 13.2 µM (active) | 3.32 µM (active) | 16.6 µM (active) | 14.8 µM (active) |  | 8.33 µM (active) | 2.64 µM (active) |  | 2.64 µM (active) | 2.96 µM (active) | 1.18 µM (active) | 1.05 µM (active) |
| CNC(=O)c1ccccc1Nc1nc(Nc2ccc(N3CCOCC3)cc2OC)ncc1Cl | inactive | 13.2 µM (active) | 0.148 µM (active) | 13.2 µM (active) | 0.935 µM (active) | 0.0935 µM (active) | 0.296 µM (active) | 7.43 µM (active) | 0.209 µM (active) | 5.26 µM (active) | 3.72 µM (active) |  | 0.209 µM (active) | 13.2 µM (active) | 1.05 µM (active) |  |  | 0.132 µM (active) |  | 0.105 µM (active) |
| CCn1cc(-c2ccnc3[nH]c(-c4cccc(CN(C)C)c4)cc23)c(-c2ccc(NC(=O)N(C)C)cc2)n1 | inactive | 20.9 µM (active) | 3.32 µM (active) |  |  | 8.33 µM (active) | 3.32 µM (active) |  | 5.26 µM (active) |  | 16.6 µM (active) | 14.8 µM (active) | 4.18 µM (active) | 13.2 µM (active) | 5.26 µM (active) | 5.26 µM (active) | 20.9 µM (active) | 7.43 µM (active) | 1.87 µM (active) | 5.26 µM (active) |
| Cn1c(CNc2ccc(C(=N)N)cc2)nc2cc(C(=O)N(CCC(=O)O)c3ccccn3)ccc21 | inactive | inactive |  | 0.0006 µM (active) | inactive | inactive | inactive | inactive | inactive |  |  | inactive |  | inactive | inactive | inactive | inactive | inactive |  | inactive |
| Cc1nc(Nc2n[nH]c3c2CN(C(=O)N[C@H](CN(C)C)c2ccccc2)C3(C)C)c2sccc2n1 | inactive | 0.833 µM (active) | 0.0332 µM (active) | 1.48 µM (active) | 0.469 µM (active) |  | 0.105 µM (active) | 0.0132 µM (active) | 0.0469 µM (active) | 0.0059 µM (active) | 4.18 µM (active) | 1.66 µM (active) | 0.526 µM (active) | 0.743 µM (active) |  |  | 2.64 µM (active) |  |  |  |
